Values joined by “and” are separate entries in the source; they are usually repeats but may differ in a detail not shown here. Identical values can stand only once. About 83,000 compounds went through this panel and 20% of them were active in at least one assay; those are over-represented in the sample as a whole.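 How to read the values: 0–100, growth inhibition (40 = 60% inhibited); 0, no net growth; -100 to 0, cell death (-40 = 40% of starting cells died; -100 = all dead).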 Active and inactive are the calls of the source. The calls were made as follows: active = growth percent below 10; inactive = the rest.

This assay concerns MDA-MB-435 melanoma. The assay is described as follows: NCI-60 one-dose screen, 48 h (100 = growth as untreated, 0 = no growth, -100 = all killed). The note with it: 10 µM unless noted.
With `Cc1c(O)c(O)cc2c3c(oc12)CC(c1ccc2c(c1)OCO2)CC3=O` (centres undefined), the growth was 105% (inactive).

Take `CN1CCN(CCCN2c3ccccc3Sc3ccc(Cl)cc32)CC1`: the growth is 30.3% (inactive) and 42.4% (inactive). Then `O=C(N=Nc1c(O)[nH]c2ccccc12)Nc1ccccc1Cl`, with 84.5% (inactive); and `OCCN1CCN(CC/C=C2\c3ccccc3Sc3ccc(Cl)cc32)CC1`, with -70.8% (active) and -44.4% (active); and `COc1nc2ccc(C)cc2cc1/C=[N+](\[O-])c1ccccc1`, with 96.9% (inactive). For `O=C(CCN1CCOCC1)Nc1cccc(-n2cc(-c3ccncc3)c(-c3ccc(Cl)c(O)c3)n2)c1`, the growth is -64.1% (active). For `CN1CCN(c2ccc(Nc3ncc(C(N)=O)c(NCCCNC(=O)C4CCC4)n3)cc2)CC1`, the growth was 66.9% (inactive).

Take `CN(C)c1ccc2nc3ccc(=O)cc-3sc2c1`: the growth is 40.7% (inactive) and -65.2% (active). Next, `CC(=O)N1N=C(c2ccc(Nc3nc(Nc4ccc(F)cc4)nc(Nc4ccc(F)cc4)n3)cc2)CC1c1ccccc1` (centres undefined): 105% (inactive). As for `C/C=C(\C)C(=O)N[C@H]1CC[C@]2(C)C3CC[C@@]4(C)C(CC[C@@H]4C(C)N(C)C)C3CCC2[C@H]1OC(C)=O` (some centres undefined), the growth is -56.8% (active). Turning to `Cc1ccc(-c2nc3nc(-c4ccc(Cl)cc4)nc(N4CCCNCC4)c3o2)cc1`, the growth is -81.1% (active). As for `Nc1n[nH]c2cccc(C#Cc3cccc(NC(=O)c4ccc(N5CCOCC5)c(C(F)(F)F)c4)c3)c12`, the growth is 19.2% (inactive). On to `O=C1C(c2c[nH]c3ccccc23)=C(c2coc3cc(Br)ccc23)C(=O)N1O`, for which the growth is 103% (inactive).

With `Cc1cc(N2CCCCC2)nc(NCc2cc(Nc3ccnc4cc(Cl)ccc34)ccc2F)n1`, the growth is -86.7% (active).

As to `CC1(C)C(N)=Nc2cc(OCCCN3Cc4ccc(OCCc5cn(CC(=O)N6CCC(CCN7CCCC7)CC6)nn5)cc4C3)c(OCC3CC3)cc21`, the growth was 102% (inactive).

Consider `CS(=O)(=O)Nc1cc(-c2ccc3ncnc(Nc4ccc(F)c(Cl)c4)c3c2)cnc1Cl`, for which the growth is 9.94% (active). Regarding `Cc1cnc(C(=O)NNc2nc3sc4c(c3c(=O)[nH]2)C(C)CCC4)cn1` (centres undefined), the growth is 31.4% (inactive). Consider `Cn1cc2c(=O)nc3c(-c4nc5ccccc5[nH]4)n[nH]n3c2n1`, for which the growth was 73.9% (inactive). Next, `Cc1ccc(-c2nc3nc(-c4ccc(F)cc4)nc(N4CCCNCC4)c3o2)cc1`: -95.7% (active); `COc1ccc2c(c1)c(-c1nc(-c3c[nH]c4c(Cl)nccc34)cs1)cn2C`: 98.3% (inactive); `Cc1nc2sc(C(=O)Nc3cccc4ncccc34)c(N)c2cc1C(C)O` (centres undefined): -8.44% (active).

`CN(C)CCCn1c2nc(=O)[nH]c(=O)c-2nc2cc(Cl)c(Cl)cc21`: the growth is 106% (inactive). Consider `CCOC(=O)c1c(-c2ccc(OC)cc2)c(C#N)c2c(C#N)c(N)nn2c1N`, for which the growth is -38.2% (active). Next, `COc1ccc(S(=O)(=O)Nc2cc(Sc3cccc4cccnc34)c(O)c3ccccc23)cc1`: 16.4% (inactive).

The values are drawn from PubChem BioAssay (NCI).
